Reference: the supplement of paper PMC10849652
Of roughly 7,900 targets only a part is listed; those with a hit were picked by preference. About 0.6% of all pairs of compound and target were hits. Unmarked numbers belong to inactive results.

Tests used:
Assay in all cases: log2 fold change, soluble protein after heating vs DMSO (PISA); higher = thermal stabilisation; K562 cells, 10 uM, 30 min; active = over 0.2 and 3.5 SD of the protein, either way, in both replicates (recomputed)
[1] = compound: CC1=C(C=C(C=C1)NC(=O)C2=CC(=CC=C2)C(C)(C)C#N)NC3=CC4=C(C=C3)N=CN(C4=O)C
Summary of the method: (§1)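 K562 cells at 2×10^6 cells/mL were given 10 μM compound for 30 min. Aliquots then went through 3 min of heating across 48°C-58°C, were pooled, and were extracted in PBS with 0.5% NP-40 at 4°C, and the supernatant after 21,000xg for 90 min was quantified by TMTpro 16plex LC-MS/MS with channel sums equalised. Thermal stability relative to control samples, from duplicates, is given as log2 fold change.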

[2] = compound: CC1=C(C=C(C=C1)NC(=O)C2=CC(=CC=C2)N(C)C)NC(=O)C3=CC=C(C=C3)O
Summary of the method: as §1

[3] = compound: CC1=CC=C(C=C1)SC2=C3C=C(SC3=CN=C2)C(=O)N
Summary of the method: as §1

Nexturastat A = compound: CCCCN(Cc1ccc(C(=O)NO)cc1)C(=O)Nc1ccccc1 [Nexturastat A]
Summary of the method: as §1

[4] = compound: CCCS(=O)(=O)Nc1ccc(F)c(C(=O)c2c[nH]c3ncc(Cl)cc23)c1F
Summary of the method: as §1

givinostat = compound: CCN(CC)Cc1ccc2cc(COC(=O)Nc3ccc(C(=O)NO)cc3)ccc2c1 [givinostat]
Summary of the method: as §1

[5] = compound: CC[C@@H]1C(=O)N(C)c2cnc(Nc3ccc(C(=O)NC4CCN(C)CC4)cc3OC)nc2N1C1CCCC1
Summary of the method: as §1

volasertib = compound: CC[C@@H]1C(=O)N(C)c2cnc(Nc3ccc(C(=O)N[C@H]4CC[C@H](N5CCN(CC6CC6)CC5)CC4)cc3OC)nc2N1C(C)C [volasertib]
Summary of the method: as §1

[6] = compound: CC[C@H](C)N1C=C(C2=C(C=C(C=C21)C3=CN=C(C=C3)N4CCNCC4)C(=O)NCC5=C(C=C(NC5=O)C)C)C
Summary of the method: as §1

epoxomicin = compound: CC[C@H](C)[C@@H](C(=O)N[C@@H]([C@@H](C)O)C(=O)N[C@@H](CC(C)C)C(=O)[C@]1(CO1)C)NC(=O)[C@H]([C@@H](C)CC)N(C)C(=O)C [epoxomicin]
Summary of the method: as §1

[7] = compound: CCn1c(C(=O)N(C2CC2)C2CC2)cc2c3c(ncn3C)c(Nc3cc(C)n(C)n3)nc21
Summary of the method: as §1

[8] = compound: CCn1cc(-c2ccnc3[nH]c(-c4cccc(CN(C)C)c4)cc23)c(-c2ccc(NC(=O)N(C)C)cc2)n1
Summary of the method: as §1

[9] = compound: CN1C2=C(C3=C1C(=O)N(N=C3)CC4=CC(=CC=C4)N)SC(=C2)S(=O)C
Summary of the method: as §1

[10] = compound: CN1CCC(CNc2ccc3ncc(-c4cccc(OC(F)(F)F)c4)n3n2)CC1
Summary of the method: as §1

[11] = compound: CC1=NC(=CC=C1)C2=C(N=C(N2)C(C)(C)C)C3=CC4=NC=CN=C4C=C3
Summary of the method: as §1

vemurafenib = compound: CCCS(=O)(=O)Nc1ccc(F)c(C(=O)c2c[nH]c3ncc(-c4ccc(Cl)cc4)cc23)c1F [vemurafenib]
Summary of the method: as §1

[12] = compound: CCCc1cc(C)[nH]c(=O)c1CNC(=O)c1cc(-c2ccnc(N3CCN(C)CC3)c2)cc2c1cnn2C(C)C
Summary of the method: as §1

barasertib = compound: CCN(CCCOc1ccc2c(Nc3cc(CC(=O)Nc4cccc(F)c4)[nH]n3)ncnc2c1)CCOP(=O)(O)O [barasertib]
Summary of the method: as §1

[13] = compound: CN(C)CC(=O)Nc1ccc2[nH]c(=O)c3ccccc3c2c1
Summary of the method: as §1

rosiglitazone = compound: CN(CCOC1=CC=C(C=C1)C[C@H]2C(=O)NC(=O)S2)C3=CC=CC=N3 (racemic) [rosiglitazone]
Summary of the method: as §1

UniProt Q15111, sequence (Q15111 whole entry, looked up): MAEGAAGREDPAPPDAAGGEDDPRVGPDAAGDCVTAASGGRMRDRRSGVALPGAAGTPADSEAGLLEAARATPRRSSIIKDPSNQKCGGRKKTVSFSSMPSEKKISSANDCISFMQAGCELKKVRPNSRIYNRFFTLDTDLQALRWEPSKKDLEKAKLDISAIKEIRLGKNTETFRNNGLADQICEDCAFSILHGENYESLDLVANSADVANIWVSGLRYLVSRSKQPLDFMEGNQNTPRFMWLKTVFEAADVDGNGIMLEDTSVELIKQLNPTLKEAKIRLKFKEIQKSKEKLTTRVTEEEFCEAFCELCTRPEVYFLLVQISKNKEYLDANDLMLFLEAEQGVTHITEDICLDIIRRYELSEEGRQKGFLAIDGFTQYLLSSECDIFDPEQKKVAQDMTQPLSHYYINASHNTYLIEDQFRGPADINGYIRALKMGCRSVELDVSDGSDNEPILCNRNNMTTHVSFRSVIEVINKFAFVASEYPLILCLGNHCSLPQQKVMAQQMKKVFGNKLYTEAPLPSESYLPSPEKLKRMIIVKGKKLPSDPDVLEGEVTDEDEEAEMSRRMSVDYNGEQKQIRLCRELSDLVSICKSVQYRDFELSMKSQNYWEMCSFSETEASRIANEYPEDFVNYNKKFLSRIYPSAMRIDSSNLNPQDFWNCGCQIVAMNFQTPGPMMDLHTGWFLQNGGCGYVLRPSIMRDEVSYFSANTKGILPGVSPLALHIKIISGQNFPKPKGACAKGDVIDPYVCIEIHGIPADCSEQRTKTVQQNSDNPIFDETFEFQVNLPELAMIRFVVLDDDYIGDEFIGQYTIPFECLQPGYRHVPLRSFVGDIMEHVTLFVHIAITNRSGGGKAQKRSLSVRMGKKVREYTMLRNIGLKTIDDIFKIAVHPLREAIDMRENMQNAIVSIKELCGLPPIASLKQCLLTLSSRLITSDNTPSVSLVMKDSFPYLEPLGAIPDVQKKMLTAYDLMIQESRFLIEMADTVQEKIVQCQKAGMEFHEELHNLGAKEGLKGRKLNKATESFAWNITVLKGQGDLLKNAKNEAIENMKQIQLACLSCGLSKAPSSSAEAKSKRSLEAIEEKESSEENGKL
UniProt P42785, sequence (P42785 whole entry, looked up): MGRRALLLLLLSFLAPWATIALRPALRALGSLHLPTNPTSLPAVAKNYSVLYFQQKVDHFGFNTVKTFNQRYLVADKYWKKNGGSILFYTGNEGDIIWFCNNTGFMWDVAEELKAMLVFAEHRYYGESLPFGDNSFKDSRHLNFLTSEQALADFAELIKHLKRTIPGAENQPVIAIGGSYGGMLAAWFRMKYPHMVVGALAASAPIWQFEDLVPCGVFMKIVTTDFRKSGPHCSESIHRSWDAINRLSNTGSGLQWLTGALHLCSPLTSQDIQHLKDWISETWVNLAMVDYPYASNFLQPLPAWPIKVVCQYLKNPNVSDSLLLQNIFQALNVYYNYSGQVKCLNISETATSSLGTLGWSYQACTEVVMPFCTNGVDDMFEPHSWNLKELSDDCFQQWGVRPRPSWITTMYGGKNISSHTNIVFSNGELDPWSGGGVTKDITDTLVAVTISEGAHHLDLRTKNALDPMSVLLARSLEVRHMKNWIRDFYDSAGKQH
UniProt O00329, sequence (O00329 whole entry, looked up): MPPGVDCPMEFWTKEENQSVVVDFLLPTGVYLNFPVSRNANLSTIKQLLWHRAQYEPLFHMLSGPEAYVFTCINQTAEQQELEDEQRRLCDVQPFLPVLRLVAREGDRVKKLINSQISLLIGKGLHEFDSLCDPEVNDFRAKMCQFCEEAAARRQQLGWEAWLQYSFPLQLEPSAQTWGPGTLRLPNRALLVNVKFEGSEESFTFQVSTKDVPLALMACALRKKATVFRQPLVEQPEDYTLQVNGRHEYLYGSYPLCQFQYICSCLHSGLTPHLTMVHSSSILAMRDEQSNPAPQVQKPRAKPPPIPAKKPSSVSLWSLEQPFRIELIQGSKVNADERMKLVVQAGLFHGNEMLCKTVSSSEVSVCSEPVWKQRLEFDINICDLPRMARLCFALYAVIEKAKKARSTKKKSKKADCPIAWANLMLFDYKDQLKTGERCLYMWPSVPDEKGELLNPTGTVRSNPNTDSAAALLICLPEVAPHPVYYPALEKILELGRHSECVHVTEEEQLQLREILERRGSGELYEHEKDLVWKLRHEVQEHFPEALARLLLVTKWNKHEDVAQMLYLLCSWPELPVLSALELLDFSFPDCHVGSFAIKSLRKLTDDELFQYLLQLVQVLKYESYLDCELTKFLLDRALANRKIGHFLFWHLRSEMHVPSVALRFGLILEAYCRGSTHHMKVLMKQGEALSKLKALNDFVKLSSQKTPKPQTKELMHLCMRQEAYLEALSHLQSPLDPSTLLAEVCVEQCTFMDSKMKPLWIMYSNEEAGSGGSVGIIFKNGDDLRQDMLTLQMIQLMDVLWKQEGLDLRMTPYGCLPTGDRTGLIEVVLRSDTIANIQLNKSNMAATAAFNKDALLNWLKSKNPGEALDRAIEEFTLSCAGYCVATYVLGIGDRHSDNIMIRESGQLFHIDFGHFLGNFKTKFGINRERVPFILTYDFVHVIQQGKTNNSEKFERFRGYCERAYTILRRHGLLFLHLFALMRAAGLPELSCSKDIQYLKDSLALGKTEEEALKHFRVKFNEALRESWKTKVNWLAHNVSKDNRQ
UniProt Q8N165, sequence (Q8N165 whole entry, looked up): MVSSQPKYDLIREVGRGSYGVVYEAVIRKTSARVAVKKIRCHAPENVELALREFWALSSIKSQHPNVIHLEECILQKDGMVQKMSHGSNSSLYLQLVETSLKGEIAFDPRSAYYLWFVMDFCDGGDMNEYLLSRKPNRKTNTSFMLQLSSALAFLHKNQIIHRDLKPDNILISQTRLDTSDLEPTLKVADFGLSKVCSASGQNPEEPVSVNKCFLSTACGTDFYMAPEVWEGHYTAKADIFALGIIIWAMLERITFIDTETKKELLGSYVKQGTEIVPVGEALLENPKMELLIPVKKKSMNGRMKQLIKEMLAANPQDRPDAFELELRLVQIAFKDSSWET
UniProt P53350, sequence (P53350 whole entry, looked up): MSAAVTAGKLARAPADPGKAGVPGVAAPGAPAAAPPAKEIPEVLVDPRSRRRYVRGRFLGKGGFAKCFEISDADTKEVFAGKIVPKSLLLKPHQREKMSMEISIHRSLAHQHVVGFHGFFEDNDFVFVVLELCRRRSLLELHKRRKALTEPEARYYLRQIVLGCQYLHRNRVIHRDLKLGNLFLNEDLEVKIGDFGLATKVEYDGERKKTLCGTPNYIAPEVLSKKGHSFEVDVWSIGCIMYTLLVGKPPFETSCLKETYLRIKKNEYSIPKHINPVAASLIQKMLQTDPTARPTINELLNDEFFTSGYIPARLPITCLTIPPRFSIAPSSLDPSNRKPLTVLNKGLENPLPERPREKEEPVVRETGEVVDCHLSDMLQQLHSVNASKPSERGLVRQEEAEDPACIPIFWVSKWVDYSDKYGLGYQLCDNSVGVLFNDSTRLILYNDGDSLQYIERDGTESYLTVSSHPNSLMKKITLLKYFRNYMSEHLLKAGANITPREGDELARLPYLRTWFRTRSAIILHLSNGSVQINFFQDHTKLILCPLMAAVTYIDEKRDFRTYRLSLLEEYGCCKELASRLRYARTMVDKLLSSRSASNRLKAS
UniProt O96013, sequence (O96013 whole entry, looked up): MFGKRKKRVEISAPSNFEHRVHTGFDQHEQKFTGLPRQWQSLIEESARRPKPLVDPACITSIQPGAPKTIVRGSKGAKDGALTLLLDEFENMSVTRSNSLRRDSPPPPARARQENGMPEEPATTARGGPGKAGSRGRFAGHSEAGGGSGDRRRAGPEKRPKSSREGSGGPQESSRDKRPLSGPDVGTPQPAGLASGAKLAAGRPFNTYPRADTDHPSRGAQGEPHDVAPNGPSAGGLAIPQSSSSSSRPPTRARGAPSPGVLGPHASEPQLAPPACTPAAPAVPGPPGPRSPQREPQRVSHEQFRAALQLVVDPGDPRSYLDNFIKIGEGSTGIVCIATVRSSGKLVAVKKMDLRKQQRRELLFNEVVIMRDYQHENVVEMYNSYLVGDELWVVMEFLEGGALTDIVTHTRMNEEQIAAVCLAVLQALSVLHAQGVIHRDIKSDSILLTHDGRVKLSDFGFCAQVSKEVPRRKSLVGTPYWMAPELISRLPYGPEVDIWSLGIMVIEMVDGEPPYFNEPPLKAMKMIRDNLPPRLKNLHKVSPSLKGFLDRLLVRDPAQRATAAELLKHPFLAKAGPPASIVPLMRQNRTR

Which results are given for POLB (UniProt P06746)?
log2 fold change [1]: 0.086; log2 fold change [2]: -0.211; log2 fold change [3]: 0.009; log2 fold change (Nexturastat A): 0.189; log2 fold change [4]: 0.178; log2 fold change (givinostat): -0.026; log2 fold change [5]: -0.127; log2 fold change (volasertib): -0.073; log2 fold change [6]: 0.077; log2 fold change (epoxomicin): 0.043; log2 fold change [7]: -0.078; log2 fold change [8]: 0.111; log2 fold change [9]: 0.016; log2 fold change [10]: -0.156

What does the source list for POLR1A (UniProt O95602)?
log2 fold change [1]: -0.082; log2 fold change [2]: -0.019; log2 fold change [3]: -0.198; log2 fold change [11]: -0.185; log2 fold change (Nexturastat A): 0.489 (active); log2 fold change (vemurafenib): 0.052; log2 fold change [4]: 0.062; log2 fold change [12]: 0.321; log2 fold change (givinostat): 0.083; log2 fold change (barasertib): 0.016; log2 fold change [5]: 0.059; log2 fold change (volasertib): 0.071; log2 fold change [6]: -0.26; log2 fold change (epoxomicin): -0.037; log2 fold change [7]: 0.063; log2 fold change [8]: -0.066; log2 fold change [13]: -0.086; log2 fold change (rosiglitazone): 0.015; log2 fold change [9]: 0.056; log2 fold change [10]: 0.054

What does the source list for PDIK1L (UniProt Q8N165)?
log2 fold change [1]: -0.079; log2 fold change [2]: 0.031; log2 fold change [3]: -0.265; log2 fold change [11]: 0.068; log2 fold change (Nexturastat A): -0.077; log2 fold change (vemurafenib): 0.026; log2 fold change [4]: 0; log2 fold change [12]: 0.03; log2 fold change (givinostat): 0.034; log2 fold change (barasertib): 0.055; log2 fold change [5]: 0.123; log2 fold change (volasertib): 0.108; log2 fold change [6]: -0.056; log2 fold change (epoxomicin): -0.128; log2 fold change [7]: 0.123; log2 fold change [13]: -0.028; log2 fold change (rosiglitazone): -0.135; log2 fold change [9]: 0.02

What does the source list for PLCL1 (UniProt Q15111)?
log2 fold change [1]: 0.056; log2 fold change [2]: -0.061; log2 fold change [11]: 0.03; log2 fold change (Nexturastat A): 0.253; log2 fold change (vemurafenib): 0.068; log2 fold change [12]: 0.159; log2 fold change (givinostat): 0.21; log2 fold change (barasertib): 0.205; log2 fold change [5]: -0.018; log2 fold change [6]: 0.232; log2 fold change (epoxomicin): -0.034; log2 fold change [7]: -0.206; log2 fold change [8]: 0.311; log2 fold change [13]: 0.035; log2 fold change (rosiglitazone): -0.128; log2 fold change [10]: -0.094

Which log2 fold change [1] does the source give for PRG4 (UniProt Q92954) here?
Its log2 fold change is -0.099.

And the log2 fold change [2]?
The log2 fold change was 0.034.

And the log2 fold change [11]?
The log2 fold change was 0.106.

What about the log2 fold change (Nexturastat A) of the same target?
Its log2 fold change is -0.007.

And the log2 fold change (vemurafenib)?
The log2 fold change was 0.008.

What about the log2 fold change [12] of the same target?
Its log2 fold change is -0.069.

What about the log2 fold change (givinostat) of the same target?
The log2 fold change was 0.102.

What about the log2 fold change (barasertib) of the same target?
Its log2 fold change is -0.023.

And the log2 fold change [5]?
The log2 fold change was 0.073.

And the log2 fold change [6]?
Its log2 fold change is -0.18.

What about the log2 fold change (epoxomicin) of the same target?
The log2 fold change was -0.294.

What about the log2 fold change [7] of the same target?
The log2 fold change was 0.053.

What about the log2 fold change [8] of the same target?
The log2 fold change was 0.075.

And the log2 fold change [13]?
The log2 fold change was -0.239.

What about the log2 fold change (rosiglitazone) of the same target?
Its log2 fold change is 0.085.

What about the log2 fold change [9] of the same target?
Its log2 fold change is 0.015.

And the log2 fold change [10]?
The log2 fold change was -0.228.

Which log2 fold change [1] does the source give for PIK3CD (UniProt O00329) here?
Its log2 fold change is 0.042.

What about the log2 fold change [2] of the same target?
Its log2 fold change is 0.079.

What about the log2 fold change [3] of the same target?
Its log2 fold change is 0.018.

And the log2 fold change [11]?
Its log2 fold change is -0.04.

And the log2 fold change (Nexturastat A)?
Its log2 fold change is -0.1.

What about the log2 fold change (vemurafenib) of the same target?
Its log2 fold change is -0.051.

And the log2 fold change [4]?
Its log2 fold change is -0.156.

And the log2 fold change (givinostat)?
The log2 fold change was -0.013.

And the log2 fold change (barasertib)?
Its log2 fold change is 0.096.

And the log2 fold change [5]?
Its log2 fold change is -0.069.

What about the log2 fold change (volasertib) of the same target?
Its log2 fold change is -0.036.

What about the log2 fold change (epoxomicin) of the same target?
The log2 fold change was -0.076.

And the log2 fold change [7]?
The log2 fold change was -0.229.

What about the log2 fold change [13] of the same target?
Its log2 fold change is -0.059.

What about the log2 fold change (rosiglitazone) of the same target?
The log2 fold change was 0.288.

What about the log2 fold change [9] of the same target?
The log2 fold change was 0.

For PAK4 (UniProt O96013), which log2 fold change [1] is on record?
The log2 fold change was -0.154.

What about the log2 fold change [2] of the same target?
Its log2 fold change is 0.06.

What about the log2 fold change [3] of the same target?
The log2 fold change was -0.017.

And the log2 fold change [11]?
Its log2 fold change is -0.017.

What about the log2 fold change (Nexturastat A) of the same target?
Its log2 fold change is -0.027.

And the log2 fold change (vemurafenib)?
The log2 fold change was -0.035.

And the log2 fold change [4]?
The log2 fold change was -0.026.

And the log2 fold change [12]?
Its log2 fold change is -0.141.

What about the log2 fold change (givinostat) of the same target?
The log2 fold change was -0.01.

What about the log2 fold change (barasertib) of the same target?
Its log2 fold change is 0.027.

And the log2 fold change [5]?
Its log2 fold change is -0.026.

And the log2 fold change (volasertib)?
The log2 fold change was -0.088.

What about the log2 fold change [6] of the same target?
The log2 fold change was -0.026.

What about the log2 fold change (epoxomicin) of the same target?
The log2 fold change was -0.017.

And the log2 fold change [7]?
The log2 fold change was 0.009.

What about the log2 fold change [8] of the same target?
Its log2 fold change is -0.059.

And the log2 fold change [13]?
The log2 fold change was -0.012.

And the log2 fold change (rosiglitazone)?
The log2 fold change was 0.062.

And the log2 fold change [9]?
The log2 fold change was 0.049.

And the log2 fold change [10]?
Its log2 fold change is -0.083.

What does the source list for PRCP (UniProt P42785)?
log2 fold change [1]: 0; log2 fold change [2]: 0.061; log2 fold change [3]: 0.022; log2 fold change [11]: -0.002; log2 fold change (Nexturastat A): 0.072; log2 fold change (vemurafenib): 0.008; log2 fold change [4]: 0.01; log2 fold change [12]: -0.082; log2 fold change (givinostat): 0.035; log2 fold change (barasertib): -0.008; log2 fold change [5]: -0.265 (active); log2 fold change (volasertib): -0.291 (active); log2 fold change [6]: -0.024; log2 fold change (epoxomicin): -0.002; log2 fold change [7]: 0.037; log2 fold change [8]: 0.008; log2 fold change [13]: 0.014; log2 fold change (rosiglitazone): 0.019; log2 fold change [9]: 0.024; log2 fold change [10]: -0.389 (active)

What does the source list for PLK1 (UniProt P53350)?
log2 fold change [1]: 0.003; log2 fold change [2]: -0.052; log2 fold change [3]: -0.03; log2 fold change [11]: -0.012; log2 fold change (Nexturastat A): 0.003; log2 fold change (vemurafenib): 0.018; log2 fold change [4]: 0.029; log2 fold change [12]: 0.042; log2 fold change (givinostat): -0.314 (active); log2 fold change (barasertib): 0.015; log2 fold change (volasertib): -2.06 (active); log2 fold change [6]: 0.049; log2 fold change (epoxomicin): 0.044; log2 fold change [7]: -0.023; log2 fold change [8]: 0.033; log2 fold change [13]: -0.016; log2 fold change (rosiglitazone): 0.016; log2 fold change [9]: -0.029; log2 fold change [10]: -0.068
